Reference: PubChem BioAssay AID720690 (Broad Institute, 2013)
Entries with a potency or affinity are not part of this list. Calls of active or inactive are those of the source.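 Rule for the calls: active = every repeat run showing a signal drop whose fitted half-maximal concentration is at most twice the top tested concentration; inconclusive = repeat runs disagree, or flat partial drop, or poor fit; inactive = the rest.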

Assay: HEK293T cytotoxicity, dose response, cytotoxicity control for miR-122 modulator project, cell-based, activator set, cherry-pick (AID 720690)
Settings: HEK293T viability, CellTiter-Glo luminescence, 48 h; series mostly up to 26 µM

| Compound | outcome |
| --- | --- |
| CCc1nc2sc(C)c(C)c2c(=O)n1CCO | inactive |
| COCC(=O)N(C[C@@H]1[C@@H](c2ccccc2)[C@@H](CO)N1C(=O)NC(C)C)C(C)C | inactive |
| O=C(CN1CCOCC1)NC[C@@H]1N[C@@H](CO)[C@@H]1c1ccc(-c2ccccc2)cc1 | inactive |
| COc1cccc(C(=O)Nc2ccc3c(c2)C(=O)N(C)[C@@H]2CC[C@@H](CC(=O)N[C@H](C)c4ccccc4)O[C@@H]2CO3)c1 | inactive |
| CCCNC(=O)C[C@@H]1CC[C@@H]2[C@@H](COc3ccc(NC(=O)Nc4ccccc4F)cc3C(=O)N2C)O1 | inactive |
| C[C@@H]1CN([C@@H](C)CO)S(=O)(=O)c2ccc(C3=CCCCC3)cc2O[C@@H]1CN(C)C(=O)Nc1ccc2c(c1)OCO2 | inactive |
| CCNC(=O)CCC(=O)Nc1cc(Cl)ccc1C | inactive |
| CNC(=O)C[C@H]1CC[C@@H]2[C@H](COc3ccc(NC(=O)NC(C)C)cc3C(=O)N2C)O1 | inactive |
| COC(=O)C[C@@H]1CC[C@H]2[C@@H](COc3ccc(NC(=O)c4ccc(F)c(F)c4)cc3C(=O)N2C)O1 | inactive |
| CCCNC(=O)N1C[C@@H]2[C@H](c3ccccc31)[C@@H](CO)N2Cc1cc(F)ccc1F | inactive |
| Cc1cccc(C)c1NC(=O)CSCC(=O)c1ccc(O)c(O)c1 | inactive |
| CN1CCN(C(=O)C[C@H]2CC[C@@H]3[C@H](COc4ccc(NC(=O)c5cccs5)cc4C(=O)N3C)O2)CC1 | inactive |
| COc1ccc(C#Cc2ccc3c(c2)O[C@H](CN(C)C(=O)CN2CCOCC2)[C@H](C)CN([C@H](C)CO)S3(=O)=O)cc1 | inactive |
| COc1cccc(-c2ccc3c(c2)O[C@H](CN(C)C(=O)C2CCOCC2)[C@H](C)CN([C@@H](C)CO)S3(=O)=O)c1 | inactive |
| Cc1cc(C)n(C(=O)Cn2nc(C)c(Br)c2C)n1 | inactive |
| CCN(C[C@H]1N[C@H](CO)[C@H]1c1ccc(-c2ccc(F)cc2)cc1)C(=O)COC | inactive |
| CCCCC(=O)OCC(=O)c1[nH]c(C)c(C(=O)OCC)c1C | inactive |
| Cc1cc(C(C)(C)C)cc(S(=O)(=O)NCCc2ccncc2)c1C | inactive |
| Cc1ccc(NCC(=O)c2ccccc2)cc1Cl | inactive |

| Compound | outcome |
| --- | --- |
| CCNC(=O)C[C@@H]1CC[C@H]2[C@H](COc3ccc(NC(=O)c4ccccc4)cc3C(=O)N2C)O1 | inactive |
| CC(C)C(=O)Nc1ccc2c(c1)C(=O)N(C)[C@@H]1CC[C@@H](CC(=O)NCCc3ccccc3)O[C@H]1CO2 | inactive |
| CNC(=O)C[C@H]1CC[C@@H]2[C@H](COc3ccc(NC(=O)Nc4ccccc4)cc3C(=O)N2C)O1 | inactive |
| CN1C(=O)c2cc(NC(=O)c3cccs3)ccc2OC[C@H]2O[C@H](CC(=O)NCC(F)(F)F)CC[C@H]21 | inactive |
| C[C@@H]1CN([C@@H](C)CO)S(=O)(=O)c2ccc(/C=C/c3ccccc3)cc2O[C@@H]1CN(C)C(=O)NC1CCCCC1 | inactive |
| NC(=O)c1csc(-c2ccncc2)n1 | inactive |
| COCC(=O)N(C)C[C@H]1Oc2cc(C#Cc3cccnc3)ccc2S(=O)(=O)N([C@H](C)CO)C[C@H]1C | inactive |
| O=C(NC[C@@H]1[C@H](c2ccccc2)[C@@H](CO)N1Cc1cccnc1)c1ccccn1 | inactive |
| CC(=O)N1[C@H](CNC(=O)C2CC2)[C@H](c2ccc(-c3cccc(F)c3)cc2)[C@@H]1CO | inactive |
| CCC(=O)N1[C@H](CO)[C@H](c2ccccc2)[C@H]1CNC(=O)CN1CCOCC1 | inactive |
| COCC(=O)N(C)C[C@@H]1[C@@H](c2ccccc2)[C@H](CO)N1C(=O)Cc1ccncc1 | inactive |
| COc1ccc(CNC(=O)NCCc2c[nH]c3ccccc23)cc1 | inactive |
| COc1ccc(S(=O)(=O)N(C)C[C@@H]2Oc3ncc(/C=C/c4ccccc4)cc3C(=O)N([C@@H](C)CO)C[C@@H]2C)cc1 | inactive |
| CCCNC(=O)Nc1ccc2c(c1)C(=O)N(C)[C@H]1CC[C@H](CC(=O)NC3CCC3)O[C@H]1CO2 | inactive |
| C[C@H](CO)N1C[C@H](C)[C@H](CN(C)S(=O)(=O)c2ccc(F)cc2)Oc2ccc(NS(C)(=O)=O)cc2C1=O | inactive |
| CN1C(=O)c2cc(NC(=O)c3ccno3)ccc2OC[C@H]2O[C@@H](CC(=O)NCC3CC3)CC[C@@H]21 | inactive |
| C=CCc1ccccc1OCC(O)CN1CCN(CCN2C(=O)c3cccc4cccc(c34)C2=O)CC1 (configuration not stated) | inactive |
| CCCC(=O)Nc1ccc2c(c1)C(=O)N(C)[C@@H]1CC[C@H](CC(=O)N3CCc4ccccc4C3)O[C@H]1CO2 | inactive |
